High-throughput results as filed in PubChem.
Dicer inh = inhibitors of Dicer pre-microRNA processing, primary screen, biochemical, cat-ELCCA, chemiluminescence; cat-ELCCA pre-miR-21 Dicer processing; active compounds read high; z-score at 25 µM; hit rate 6% among 47,000; in the data active means z-score above about 3, passing the limit was not always enough;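 further: higher signal means more uncleaved substrate so more Dicer inhibition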
Each line names hits and unclear results; the compound was inactive in the other large screens. The entries come from a sample that favours hits as a whole.

CCN(CC)C(=O)c1cc2sccc2s1	Dicer inh 3.1
CSc1nc2cc(C)nn2c(-c2ccccc2Cl)c1C#N	Dicer inh 5.21
COc1ccc(S(=O)(=O)N(C(=O)c2ccncc2)c2cc3sc(=O)oc3c3ccccc23)cc1	none
Cc1ccc(S(C)(=O)=NC(=O)c2cc(C(F)(F)F)cc(C(F)(F)F)c2)cc1 (configuration not stated)	none
COc1cccc2c1OC1=C(C(=O)CC(C)(C)C1)C2CC(=O)c1ccc(O)cc1 (configuration not stated)	none
CCN(C(=O)c1cnc(NC)cc1C(F)(F)F)c1ccc(Cl)cc1Cl	none
CCN(CC)c1ccc2c(c1)OC(N)=C(C#N)C2c1cccc(Cl)c1 (configuration not stated)	none
Cc1cc(=O)n(-c2ccc(O)cc2)[nH]1	none
Cc1ccc2c(c1)-c1cc(C)nn1C(c1ccc(O)cc1)N2 (configuration not stated)	none
N#CCC(=O)NC(=O)Nc1ccc(F)cc1F	none
CCOc1ccc(-c2cc(OC(=O)c3ccccc3F)c3c(C)oc(C)c3c(=O)c2)cc1	none
Cc1ccc(CSC2=NCC(C)N2)cc1 (configuration not stated)	Dicer inh 3.24
NS(=O)(=O)c1ccc(NC(=O)CCC(=O)O)cc1	Dicer inh 3.44
CCOC(=O)c1cnc2cc(Cl)c(F)cc2c1N1CCOCC1	none
CC(=O)Nc1nc(C)c(CCC(C)C)c(=O)[nH]1	none
O=C(Oc1ccccc1)Oc1ccc2sc(=O)oc2c1	none
Cc1nccc(-c2cccc(N/N=C(\C#N)S(=O)(=O)c3ccccc3)c2)n1	none
O=C(O)[C@H]1CCCN1C(=O)OCc1ccccc1	none
O=C1CC(NCCc2c[nH]c3ccccc23)C(=O)N1c1ccccc1 (configuration not stated)	none
Cc1cc2ncc(-c3ccnc(SCc4cccc(Cl)c4)n3)c(C)n2n1	none
COc1ccc(O)c(C2=NN3C(C2)c2ccccc2OC3c2ccncc2)c1 (configuration not stated)	Dicer inh 11
c1ccc2[nH]c(CCc3nc4ccccc4[nH]3)nc2c1	none
CCSC1=N/C(=C\c2ccc(N(CC)CC)cc2OC)C(=O)S1	none
Cc1ccc2c(c1)C(=O)OC(C(=O)Nc1nccs1)C2 (configuration not stated)	none
O=C(O)CCS(=O)(=O)c1ccccc1	none
CC(C)C(CO)NC(=O)Oc1ccccc1 (configuration not stated)	none
c1ccc2oc(-c3csc(-c4ccc(-c5ccno5)s4)n3)cc2c1	none
CNC[C@H](O)c1cccc(O)c1	none
C=CCOc1cc(=O)[nH]c2ccccc12	Dicer inh 4.7
CC(C)(C)NC(=O)N/N=C(\N)c1ccc(C(F)(F)F)cn1	none
Nc1nonc1C(=O)NCCNCc1cccs1	none
CC(=O)OCC(=O)c1ccc(C(F)(F)F)cc1	none
CCN(CC)S(=O)(=O)c1ccc(-c2ccc(S(=O)(=O)N(CC)CC)s2)s1	none
Cn1c2c(c(=O)n(C)c1=O)C(c1cccc(OC(=O)c3ccccc3)c1)C1=C(N2)c2ccccc2C1=O (configuration not stated)	none
Cn1c(/C=C/c2ccccc2)nc2ccccc21	Dicer inh 3.7
CCN(CC)C(=O)c1sc2nc3c(cc2c1N)CCCCC3	none
CS(=O)(=O)NCCSc1nnnn1-c1ccccc1	none
C#CCOC(=O)NC(=O)c1c(-c2c(Cl)cccc2Cl)noc1C	Dicer inh 3.2
COc1cc(CN2CCN(Cc3ccco3)CC2)cc(OC)c1	none
COc1ccc(-c2cc(OC(=O)c3ccccc3C)c3c(C)oc(C)c3c(=O)c2)cc1	Dicer inh 6.7
OC[C@@H](O)[C@H](O)[C@H](O)[C@@H](O)C(SCc1ccccc1)SCc1ccccc1	none
O=C(N1CCN(c2ccccc2)CC1)N1c2ccccc2Sc2ccccc21	none
Cc1ccc(/C=C/c2noc(-c3ccccc3O)n2)o1	none
O=C(c1cccc(Cl)c1)N(Cc1cccs1)C1CCS(=O)(=O)C1 (configuration not stated)	none
CCOc1ccc2nc(Nc3nc(O)cc(=O)[nH]3)nc(C)c2c1	none
CC1CC(C)(C)CC2(CC(=O)N(c3ccc(Cl)cc3)C2=O)C1 (configuration not stated)	none
CC(=O)/C=C(\C)NCCN/C(C)=C/C(C)=O	none
Cc1ccc(S(=O)(=O)N(C(=O)C(C)C)c2ccc3oc(=O)sc3c2)cc1	none
Cc1ccc(OC(=O)c2ccc(Cl)cc2[N+](=O)[O-])c([N+](=O)[O-])c1	none
O=C(c1nn2c(c1Cl)NC(c1cccs1)CC2C(F)(F)F)N1CCCc2ccccc21 (configuration not stated)	none
CCCOc1ccc2nc(NC(=O)OC)sc2c1	none
CCCC(=O)N(c1ccc2oc(=O)sc2c1)S(=O)(=O)c1ccc(Br)cc1	none
O=c1[nH]c2ccc(Nc3nc4ccccc4nc3NS(=O)(=O)c3ccc(Cl)cc3)cc2[nH]1	none
Cn1nc(C(C)(C)C)cc1NC(=O)Nc1ccc(OCc2ccccc2)cc1	Dicer inh 4.3
Cc1cc(SCC2=NNC(=O)/C2=C/N(C)C)c(Cl)cc1Cl	none
O=C(O)c1cccc2cccc(S(=O)c3ccccc3)c12 (configuration not stated)	none
CC(C)Sc1nnnn1-c1ccccc1	Dicer inh 4.9
CCCCCCSC1=C(C#N)C(=O)NC(CO)S1 (configuration not stated)	none
CC(C)(C)NC(=S)N/N=C/c1c(Br)cnn1Cc1ccc(Cl)cc1	none
Cc1ccc2oc3c(c(=O)c2c1)C(c1ccccc1)N(Cc1ccc2c(c1)OCO2)C3=O (configuration not stated)	none
COc1ccc(-c2ccc(C#N)c(SCc3ccccn3)n2)cc1	none
Clc1sc2ccccc2c1CSc1ccccc1	none
C=CCOc1c(Cl)cc(C2C(C#N)=C(N)Oc3cc(O)ccc32)cc1OC (configuration not stated)	none
Cc1ccc(N2C(=O)C3ON(c4ccccc4)C(c4ccccc4O)C3C2=O)cc1 (configuration not stated)	none
Cc1ccc(/C(O)=C2\C(=O)C(=O)N(CCCn3ccnc3)C2c2ccc(Cl)cc2)cc1 (configuration not stated)	none
C=CCOc1cccc(C(Nc2cc(C)ccn2)c2ccc3cccnc3c2O)c1 (configuration not stated)	Dicer inh 8.33
COc1ccc(CCNC(=S)NC(=O)c2ccccc2)cc1OC	none
N#CCC(=O)NNC(=S)Nc1ccc(F)cc1	Dicer inh 3.31
CCOc1ccc(C2C(C(=O)OC)=C(C)NC3=C2C(=O)CC(c2ccc(OC)cc2)C3)cc1 (configuration not stated)	none
COc1ccc(NC(=O)CC(C)(C)CC(=O)O)cc1OC	none
